This assay concerns the target Genome polyprotein (Dengue virus type 2 (strain 16681-PDK53)) (UniProt P29991). Briefly: Dengue-2 NS5 methyltransferase inhibitors, primary screen, biochemical, confirmation dose response (AID 588689). The note with it: Dengue-2 NS5 methyltransferase capping enzyme assay, at 25 µM, stronger effect = higher value.

Screen size: about 340,000 compounds; about 1,000 (0.29%) were called active. No stated cut-off is given here; in the data, inconclusive means inhibition above about 29% without an active follow-up result; inactive means below that. Only a sample is shown. Results with a measured potency or affinity are listed apart.

Chain of Genome polyprotein (Dengue virus type 2 (strain 16681-PDK53)) (P29991 whole entry, looked up): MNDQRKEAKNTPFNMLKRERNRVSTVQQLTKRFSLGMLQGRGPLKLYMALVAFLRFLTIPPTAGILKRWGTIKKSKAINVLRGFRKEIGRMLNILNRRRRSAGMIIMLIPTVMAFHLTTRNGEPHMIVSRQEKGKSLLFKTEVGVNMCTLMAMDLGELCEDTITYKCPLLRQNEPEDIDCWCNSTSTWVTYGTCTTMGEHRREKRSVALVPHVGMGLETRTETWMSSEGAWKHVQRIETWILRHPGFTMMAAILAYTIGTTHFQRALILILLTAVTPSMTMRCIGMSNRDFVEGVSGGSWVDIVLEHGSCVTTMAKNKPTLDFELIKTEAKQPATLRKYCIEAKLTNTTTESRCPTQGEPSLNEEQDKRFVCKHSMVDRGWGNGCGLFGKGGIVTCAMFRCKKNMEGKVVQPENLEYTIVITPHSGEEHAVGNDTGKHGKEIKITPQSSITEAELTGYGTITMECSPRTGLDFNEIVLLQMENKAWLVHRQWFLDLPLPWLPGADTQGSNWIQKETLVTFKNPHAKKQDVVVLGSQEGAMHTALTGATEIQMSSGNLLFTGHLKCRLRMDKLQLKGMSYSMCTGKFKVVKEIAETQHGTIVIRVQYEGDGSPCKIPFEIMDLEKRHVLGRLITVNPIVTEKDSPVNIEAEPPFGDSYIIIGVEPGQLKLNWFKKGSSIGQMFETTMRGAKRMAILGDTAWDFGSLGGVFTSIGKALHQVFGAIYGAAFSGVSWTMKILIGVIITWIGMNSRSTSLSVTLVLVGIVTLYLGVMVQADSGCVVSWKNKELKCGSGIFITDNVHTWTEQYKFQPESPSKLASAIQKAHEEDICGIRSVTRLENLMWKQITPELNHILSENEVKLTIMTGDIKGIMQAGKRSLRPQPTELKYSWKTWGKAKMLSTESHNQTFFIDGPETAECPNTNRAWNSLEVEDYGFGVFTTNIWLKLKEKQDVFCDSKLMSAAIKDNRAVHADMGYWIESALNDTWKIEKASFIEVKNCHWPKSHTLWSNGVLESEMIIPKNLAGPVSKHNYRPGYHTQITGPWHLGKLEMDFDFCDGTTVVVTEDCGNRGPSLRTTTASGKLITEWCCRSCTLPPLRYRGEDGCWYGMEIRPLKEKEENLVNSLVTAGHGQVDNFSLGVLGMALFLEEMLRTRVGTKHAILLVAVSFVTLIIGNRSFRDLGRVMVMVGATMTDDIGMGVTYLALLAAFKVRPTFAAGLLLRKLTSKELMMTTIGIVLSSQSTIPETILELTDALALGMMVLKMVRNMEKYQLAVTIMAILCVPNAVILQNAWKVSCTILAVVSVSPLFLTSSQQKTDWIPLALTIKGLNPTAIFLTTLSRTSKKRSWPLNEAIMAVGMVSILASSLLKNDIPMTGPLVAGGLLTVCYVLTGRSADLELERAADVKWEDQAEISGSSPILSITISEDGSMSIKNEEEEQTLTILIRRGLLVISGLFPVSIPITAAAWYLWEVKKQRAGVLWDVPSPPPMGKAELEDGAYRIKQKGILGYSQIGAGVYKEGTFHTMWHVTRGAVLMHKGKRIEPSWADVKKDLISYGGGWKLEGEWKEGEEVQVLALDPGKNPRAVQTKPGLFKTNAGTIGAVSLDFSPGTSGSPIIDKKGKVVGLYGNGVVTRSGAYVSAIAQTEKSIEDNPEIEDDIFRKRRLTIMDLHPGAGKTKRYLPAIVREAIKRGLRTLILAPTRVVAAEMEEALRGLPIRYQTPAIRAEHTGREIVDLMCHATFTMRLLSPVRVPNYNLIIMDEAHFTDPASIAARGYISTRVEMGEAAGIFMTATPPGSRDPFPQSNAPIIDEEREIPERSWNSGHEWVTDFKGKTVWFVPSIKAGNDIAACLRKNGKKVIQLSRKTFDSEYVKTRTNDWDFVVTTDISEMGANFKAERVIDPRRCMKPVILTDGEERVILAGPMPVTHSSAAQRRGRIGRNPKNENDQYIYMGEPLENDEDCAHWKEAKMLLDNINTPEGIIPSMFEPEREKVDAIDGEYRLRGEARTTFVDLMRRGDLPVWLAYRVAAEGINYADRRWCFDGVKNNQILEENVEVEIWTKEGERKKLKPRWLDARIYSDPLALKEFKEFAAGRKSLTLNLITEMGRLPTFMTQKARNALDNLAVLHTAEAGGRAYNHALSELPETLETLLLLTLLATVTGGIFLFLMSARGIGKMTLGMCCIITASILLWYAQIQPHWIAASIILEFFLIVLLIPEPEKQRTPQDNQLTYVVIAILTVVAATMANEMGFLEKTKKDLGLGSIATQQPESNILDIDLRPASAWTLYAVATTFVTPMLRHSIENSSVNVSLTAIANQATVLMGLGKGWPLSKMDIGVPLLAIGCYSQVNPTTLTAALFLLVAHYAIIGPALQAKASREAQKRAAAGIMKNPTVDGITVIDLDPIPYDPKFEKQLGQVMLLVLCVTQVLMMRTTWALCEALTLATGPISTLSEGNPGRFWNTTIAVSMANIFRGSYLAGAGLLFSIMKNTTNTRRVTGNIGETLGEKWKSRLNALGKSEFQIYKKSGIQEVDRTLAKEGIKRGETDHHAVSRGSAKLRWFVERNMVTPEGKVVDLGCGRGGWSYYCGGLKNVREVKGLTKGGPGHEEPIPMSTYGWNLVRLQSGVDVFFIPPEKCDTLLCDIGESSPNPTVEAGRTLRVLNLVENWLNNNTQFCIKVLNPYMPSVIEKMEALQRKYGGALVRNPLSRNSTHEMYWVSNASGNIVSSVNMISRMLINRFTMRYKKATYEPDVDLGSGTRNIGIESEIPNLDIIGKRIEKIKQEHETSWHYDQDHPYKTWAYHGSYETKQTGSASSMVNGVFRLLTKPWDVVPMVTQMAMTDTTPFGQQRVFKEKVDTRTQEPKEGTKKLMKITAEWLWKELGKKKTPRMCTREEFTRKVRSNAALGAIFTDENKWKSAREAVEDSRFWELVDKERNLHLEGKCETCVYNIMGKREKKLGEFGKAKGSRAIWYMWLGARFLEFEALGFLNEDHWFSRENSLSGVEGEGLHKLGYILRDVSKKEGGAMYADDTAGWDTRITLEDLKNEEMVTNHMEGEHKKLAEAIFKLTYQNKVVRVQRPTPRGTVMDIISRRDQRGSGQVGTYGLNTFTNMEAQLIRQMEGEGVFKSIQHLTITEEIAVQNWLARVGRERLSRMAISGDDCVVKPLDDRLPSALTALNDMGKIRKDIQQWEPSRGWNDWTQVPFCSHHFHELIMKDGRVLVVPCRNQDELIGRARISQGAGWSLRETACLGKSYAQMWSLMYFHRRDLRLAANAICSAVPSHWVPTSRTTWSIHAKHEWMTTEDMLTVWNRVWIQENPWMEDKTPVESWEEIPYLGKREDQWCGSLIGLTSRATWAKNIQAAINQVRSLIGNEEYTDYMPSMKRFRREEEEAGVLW

As to `CN1C(=O)C(C)(C)c2cc(S(=O)(=O)NCc3ccc(Cl)cc3)ccc21`, the inhibition is 0% (inactive).
Still for that read-out and setting: for `O=C(O)c1cc(=O)c2c(Cl)cc(Cl)cc2[nH]1` the value was -1.47% (inactive).
As for `O=C(O)/C(=C\c1ccccc1)c1ccccc1`, the inhibition was -3.95% (inactive).
The same measure, in the same setting: under `COc1ccc(C(=O)Nc2ccc3nc(N4CCOCC4)sc3c2)cc1OC` stands -1.84% (inactive).
`c1csc(-c2cc(N3CCCCC3)c3ccccc3n2)c1`: the inhibition was -2.61% (inactive).
Still for that read-out and setting: under `O=c1c2ccccc2nc(/C=C/c2ccc([N+](=O)[O-])cc2)n1CCCO` stands -2.58% (inactive); under `Cc1cnc(=O)[nH]c1SCc1ccc([N+](=O)[O-])cc1`, 9.19% (inactive).
For the compound `CCOC(=O)N1CCC(NC(=O)c2cc3sccc3n2CC)CC1`, the inhibition was -4.86% (inactive).
`Oc1ccc(/C=N/Nc2ccc(Cl)nn2)cc1O`: the inhibition is 2.61% (inactive).
The same measure, in the same setting: for `Cc1cccc(N/N=C/c2ccccc2O)c1` the value was -8.43% (inactive).
On to `CCN(CC)c1ccc(/C=N/Nc2cccc(C)c2)c(O)c1`, for which the inhibition is 7.27% (inactive).
Regarding `Oc1cccc(/C=N/NC(=S)Nc2cccnc2)c1O`, the inhibition is -2.88% (inactive).
On to `Oc1c(Br)cc(Br)cc1/C=N/Nc1ccc(Cl)nn1`, for which the inhibition was 7.11% (inactive).
Consider `Oc1ccc(/C=N/NC(=S)Nc2cccnc2)c(O)c1`, for which the inhibition is -3.64% (inactive).
Still for that read-out and setting: under `COc1ccc(CCC(=O)N2CCN(C3CCCCC3)CC2)cc1` stands -7.21% (inactive); under `CC(=O)N1CCN(Cc2nc3cc(NC(=O)c4ccccc4C)ccc3n2C)CC1`, -0.69% (inactive).
Consider `Cc1cc2ncn(C3CC(O)C(CO)O3)c2cc1C` (stereo not given), for which the inhibition is 2.33% (inactive).
Same read-out and setting: for `COc1ccc(-c2nn(-c3ccccc3)cc2/C=N/NC(=O)c2cccc(S(=O)(=O)Nc3ccccc3OC)c2)cc1` the value was -3.64% (inactive); for `C=CCc1cccc2cc(C(=O)N3CCN(C(=O)c4ccccc4)CC3)c(=O)oc12`, -4.98% (inactive).
As to `C[C@@H]1CN([C@@H](C)CO)S(=O)(=O)c2ccc(Br)cc2O[C@H]1CN(C)C(=O)c1ccncc1`, the inhibition was -4.96% (inactive).
Turning to `CN(C)c1ccc(/C=N/NC(N)=S)cc1[N+](=O)[O-]`, the inhibition is -11.3% (inactive).
On the same count and under the same terms, for `O=C1NC(=S)N/C1=C\c1cccc([N+](=O)[O-])c1` the value was 2.76% (inactive).
Take `O=C(c1ccc(N2CCOCC2)c([N+](=O)[O-])c1)N1CCN(c2ccccc2)CC1`: the inhibition was -9.43% (inactive).
Same read-out and setting: under `COc1ccc(N2CCN(C(=O)c3ccccc3)CC2)c([N+](=O)[O-])c1` stands 0% (inactive); under `CC(C)CN(CC(C)C)c1ccc(/C=N/n2cnnc2)cc1[N+](=O)[O-]`, -1.82% (inactive).
With `Cc1ccc(/C=C2\NC(=S)NC2=O)cc1[N+](=O)[O-]`, the inhibition is 3.12% (inactive).
On the same count and under the same terms, for `O=C1NC(=O)/C(=C\c2ccc(Oc3ccc([N+](=O)[O-])cn3)cc2)S1` the value was 10.2% (inactive); for `O=C1c2ccccc2C(=O)N1/N=C/c1ccc(Oc2ccc([N+](=O)[O-])cn2)cc1`, -2.91% (inactive); for `COc1ccc(NC(=O)C2CCCN(C(=O)c3ccc(Cl)cc3)C2)cc1S(=O)(=O)N(C)C` (stereo not given), -6.34% (inactive).
Take `CCOc1ccc(NC(=O)c2ccc3c(c2)N(Cc2ccc(F)cc2)C(=O)CS3=O)cc1` (stereo not given): the inhibition was -7.95% (inactive).
Same read-out and setting: under `COCCN(C(=S)Nc1ccc(Cl)cc1OC)C1CCN(C(C)=O)CC1` stands -5.17% (inactive).
Regarding `Cc1cc2c(cc1S(=O)(=O)N1CCOCC1)NC(=O)CO2`, the inhibition was -0.83% (inactive).
Same read-out and setting: under `COc1ccc(S(=O)(=O)NCC2CCCO2)cc1NC(=O)c1ccc(Cl)cc1` (stereo not given) stands -0.72% (inactive); under `C[C@@H]1CN([C@H](C)CO)C(=O)c2cc(NS(=O)(=O)c3cn(C)cn3)ccc2O[C@H]1CN(C)C(=O)Nc1ccccc1`, -1.59% (inactive); under `Cc1ccc(C(=O)NC(=S)Nc2ccc(N3CCOCC3)cc2)c(C)c1`, -1.43% (inactive).
On the same count and under the same terms, under `COc1cccc(N(C(=O)c2snc(C(N)=O)c2N)C(C(=O)NCC2CCCO2)c2ccc(F)cc2)c1` (stereo not given) stands -6.68% (inactive); under `COc1cc(C=O)ccc1OS(=O)(=O)c1ccccc1[N+](=O)[O-]`, -9.17% (inactive).
Same read-out and setting: under `O=C1Nc2ccccc2/C1=C/c1ccc([N+](=O)[O-])cc1` stands -15.7% (inactive).
Turning to `COc1ccc(C=O)cc1OS(=O)(=O)c1ccccc1[N+](=O)[O-]`, the inhibition is 11% (inactive).
On to `O=C1NC(=O)c2cc(Oc3ccc([N+](=O)[O-])cc3)ccc21`, for which the inhibition was 0.39% (inactive).
With `CN(C)c1ccc(/C=N/N=C(N)N)cc1[N+](=O)[O-]`, the inhibition is -2.95% (inactive).
Same read-out and setting: for `CN(C)c1ccc(/C=C/C(=O)c2ccccc2)cc1[N+](=O)[O-]` the value was 7.8% (inactive); for `CC(C)(C)NC(=O)CN(C(=O)C1CSC(=O)C1)c1ccccc1F` (stereo not given), -7.12% (inactive); for `O=C(O)c1ccc(NC(=O)c2cccc(C(=O)Nc3ccc(C(=O)O)cc3)n2)cc1`, -1.63% (inactive).
Same read-out and setting: for `Cc1ncn(-c2ccccc2)c1-c1ccccc1` the value was 0% (inactive).
Consider `CCN(CC)S(=O)(=O)c1ccc(OC)c(NS(=O)(=O)c2cccc(C(=O)O)c2)c1`, for which the inhibition is 7.95% (inactive).
On the same count and under the same terms, for `CN=C1S/C(=C\c2cn(CC(=O)OC)c3ccccc23)C(=O)N1C` the value was -17.1% (inactive); for `CC(=O)n1cc(CO)c2ccccc21`, -0.72% (inactive); for `CC(=O)n1cc(/C=C2/N=C(c3ccccc3)OC2=O)c2ccccc21`, 19.9% (inactive).
Take `COC(=O)Cn1cc(C(=O)OC)c2ccccc21`: the inhibition was -2.39% (inactive).
Consider `COc1ccc(/C=N/NC(=O)c2ccc(O)cc2O)cc1CSc1ccccn1`, for which the inhibition is 2.91% (inactive).
Same read-out and setting: for `CCOC(=O)c1c(NC(=O)CSc2nnnn2C)sc(C)c1C` the value was -3.98% (inactive).
On to `Cc1ccc(C2NC(=S)N3C(c4ccc(C)cc4)NC(=S)N23)cc1` (stereo not given), for which the inhibition was -0.57% (inactive).
On the same count and under the same terms, for `CC(=O)Nc1ccc(-c2nc3cc(Cl)ccc3o2)cc1` the value was 0% (inactive); for `O=C(Nc1ccc2c(c1)C(=O)c1ccccc1-2)c1ccccc1`, -0.39% (inactive).
The same measure, in the same setting: for `COc1cccc(NC(=O)c2ccccc2-c2ccccc2C(=O)O)c1` the value was -10.1% (inactive); for `CCn1c2ccccc2c2cc(NC(=O)c3ccccc3[N+](=O)[O-])ccc21`, 1.28% (inactive).
The same measure, in the same setting: for `CCn1c2ccccc2c2cc(NC(C)=O)ccc21` the value was 4.77% (inactive); for `COc1ccc(NC(=O)c2ccccc2-c2ccccc2C(=O)O)cc1`, -8.51% (inactive).
Take `Cc1ccc(NC(=O)c2ccccc2-c2ccccc2C(=O)O)cc1C`: the inhibition was -2.19% (inactive).
Take `O=C(O)c1ccccc1-c1ccccc1C(=O)Nc1cccc(-c2nc3ccccc3o2)c1`: the inhibition is 8.19% (inactive).
On the same count and under the same terms, under `CCN(CC)S(=O)(=O)c1cccc(NC(=O)COC(=O)/C=C/c2cccs2)c1` stands -2.65% (inactive); under `O=C(O)C1CCN(C(=O)Cc2ccccc2)CC1`, 2.22% (inactive).
Take `c1ccc(C2CC(c3ccccc3)C(c3ccccc3)N2)cc1` (stereo not given): the inhibition was -3.92% (inactive). Besides, the inhibition (measured here: pilot screen replicate inhibition) is -2.44%.
`CCCOc1ccccc1N/C(=N/c1nc(C)cc(C)n1)NC(=O)Nc1ccc(Cl)cc1`: the inhibition was -4.07% (inactive).
Same read-out and setting: under `Oc1ccc(C[C@H]2CNCCN2CCc2cccc3ccccc23)cc1` stands 6.4% (inactive); under `O=C(NCCCO)c1cc2ccccc2[nH]1`, -9.54% (inactive).
The same measure, in the same setting: under `O=C1Nc2ccccc2C12NCCc1c2[nH]c2ccccc12` (stereo not given) stands 6.48% (inactive); under `O=C(O)c1ccccc1-c1ccccc1C(=O)Nc1ccc2c(c1)[nH]c(=O)c1ccccc12`, 9.14% (inactive); under `O=C(O)c1ccccc1-c1ccccc1C(=O)Nc1ccc2oc(=O)c3ccccc3c2c1`, 11.5% (inactive).
As for `CCC(NS(=O)(=O)c1ccc(OC)cc1)C(=O)NCCc1ccccc1` (stereo not given), the inhibition is -3.31% (inactive).
Same read-out and setting: for `Cc1ccc(OCC(=O)Sc2ccc(C)cc2)cc1` the value was -33.2% (inactive).
The same measure, in the same setting: for `CC1(C)[C@@H](O)CC[C@]2(C)[C@H]3C(=O)C=C4[C@@H]5C[C@@](C)(C(=O)O)CC[C@]5(C)CC[C@@]4(C)[C@]3(C)CC[C@@H]12` the value was -0.73% (inactive).
`Cc1sc2ncnc(N3CCC(C(=O)Nc4sc5c(c4C(N)=O)CCC(C)C5)CC3)c2c1C` (stereo not given): the inhibition is 0% (inactive).
The same measure, in the same setting: under `Cc1cccc(CCNC(=O)CCc2nnc(CCc3ccccc3)o2)n1` stands -0.91% (inactive); under `CC(NC(=O)c1ccco1)C(=O)NC(C)c1cc(F)c(Cl)cc1Cl` (stereo not given), -1.62% (inactive).
The same measure, in the same setting: for `COc1ccc(CC(=O)Nc2ccc(S(=O)(=O)N3CCOCC3)cc2)cc1` the value was 0% (inactive); for `O=C(COC(=O)c1ccc([N+](=O)[O-])o1)NCc1ccc2c(c1)OCO2`, 0% (inactive).
`O=C(O)c1cccc(-n2cccc2/C=N/O)c1`: the inhibition is 0% (inactive).
Still for that read-out and setting: for `O=C(O)c1cccc(-n2cccc2/C=C\[N+](=O)[O-])c1` the value was 0.75% (inactive).
On the same count and under the same terms, under `O=C(N/C(=C\c1cccnc1)C(=O)N1CCC(O)CC1)c1ccccc1` stands -1.67% (inactive); under `CC(=O)Nc1ccc(S(=O)(=O)NCCC(=O)OCC(=O)c2ccc(Br)cc2)cc1`, -10.1% (inactive).
On the same count and under the same terms, for `Cc1ccc(C)n1N1C(=O)/C(=C\c2ccc(Cl)cc2)SC1=S` the value was 6.92% (inactive).
On to `CC(=O)NN1C(=O)/C(=C\c2ccc(Cl)cc2)SC1=S`, for which the inhibition was 1.78% (inactive).
The same measure, in the same setting: under `COc1ccc(-c2nc(CS(=O)CC(=O)NCc3ccc(F)cc3)c(C)o2)cc1` (stereo not given) stands -10.5% (inactive); under `COc1cc(C(=O)NCCC(c2ccccc2)c2ccccc2)cc(OC)c1OC`, -9.51% (inactive).
Same read-out and setting: under `CC1=NN(c2ccccc2)C(=O)/C1=C/C=C/c1ccccc1` stands 0.72% (inactive).
Turning to `CC1=NN(c2ccccc2)C(=O)/C1=C\c1sccc1C`, the inhibition was 3.11% (inactive).
As to `CC1=NN(c2ccccc2)C(=O)/C1=C/N(C)C`, the inhibition is 2.35% (inactive).
As for `CC(=O)c1ccc(OC(=O)c2cccs2)cc1`, the inhibition was -2.4% (inactive).
Still for that read-out and setting: under `CC1=NN(c2ccccc2)C(=O)/C1=C/c1ccc[nH]1` stands -6.55% (inactive).
Still for that read-out and setting: under `CC1=NN(c2ccccc2)C(=O)/C1=C\c1cc(C)n(-c2ccccc2)c1C` stands -4.02% (inactive); under `CC1=NN(c2ccc(Br)cc2)C(=O)/C1=C/c1cccs1`, 22% (inactive); under `CCOc1cc(/C=C2/C(=O)N(c3ccccc3)N=C2C)ccc1OC(=O)c1cccs1`, 8.81% (inactive).
